# TDP1 cell CPT – growth inhibition of DT40 Tdp1-/-;hTDP1 cells with camptothecin (screen for TDP1 inhibitors) | chicken DT40 Tdp1-/-;hTDP1 cells + 20 nM CPT, ATP luminescence, 48 h | Potency, µM (titrated, usually from 46.2 µM), for the others: at the highest dose activity change, negative = growth inhibition, hits mostly inhibitors | hit rate 12% among 420,000; also: potency is read from the fitted curve at half-maximal effect; nearly all actives have a fitted effect of over 55% in size
#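 Chicken DT40 Tdp1-/- cells complemented with human TDP1, 400 cells/well, exposed to compounds plus 20 nM camptothecin for at least 48 h at 37 C; viability read as ATP content by CellTiter-Glo luminescence.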
# Giardia kill – kills Giardia lamblia. Giardia lamblia trophozoite viability. activity change, % at 7.66 µM, hits read low. hit rate 0.15% among 340,000. AID 540267; in the data active = activity change below about -80%; inconclusive = between about -30% and that limit;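 also: parasites exposed to compound for two days anaerobically before the ATP read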
#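 Giardia lamblia trophozoites (100 cells/well) were incubated with compounds for 48 h at 37 deg C under anaerobic conditions. Viability was read as ATP content by one-step luminescence after 15-30 min at room temperature.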
# TDP1 cell noCPT – qHTS for Inhibitors of human tyrosyl-DNA phosphodiesterase 1 (TDP1): qHTS in cells in absence of CPT. DT40 Tdp1-/- hTDP1 cells, no CPT, ATP luminescence, 48 h. Potency, µM (highest dose often 46.2 µM), for the others: at the highest dose activity change, negative = growth inhibition, hits mostly inhibitors. hit rate 15% among 420,000. AID 686978, 2013; also: potency is read from the fitted curve at half-maximal effect; nearly all actives have a fitted effect of over 55% in size
#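 DT40 Tdp1-/-;hTDP1 cells, no CPT (DMSO vehicle only), 400 cells/well; compounds pin-transferred; ≥48 hr, 37 °C; CellTiter-Glo 30 min RT dark, luminescence read.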
# ELG1 DNA repair – blocks ELG1-dependent DNA repair in HEK293T cells. HEK293T ELG1-luciferase reporter, luminescence, 16 h; DNA damage induced by 5-fluorouridine. Potency, µM (series often up to 46.1 µM), for the others: at the highest dose activity change, negative = inhibition, usual class: inhibitors. hit rate 2.3% among 330,000; also: potency is read from the fitted curve at half-maximal effect; nearly all actives have a fitted effect of over 55% in size
#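 5-Fluorouridine DNA damage + compound/DMSO, 2,000 cells/well, 16 h, 37 °C/5% CO2. ONE-Glo, 30 min RT, luminescence. Readout = decrease in reporter signal.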
# IL1B secr inh – inhibitors of inflammasome signaling (IL-1 beta secretion); activity change, % at 57.5 µM; THP-1 LPS/ATP IL-1B secretion, AlphaLISA, 16 h; hits give low values; hit rate 4.7% among 360,000; AID 743279; in the data active = activity change below about -50%; inconclusive = mostly about -30% to -49%
#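 THP-1 cells pretreated 1 hr with compounds (up to 57.5 uM final), then stimulated with LPS (250 ng/mL final) plus ATP (1.25 mM final); secreted IL-1B measured by AlphaLISA after 16 hr, decreased signal indicating inhibition.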
# TDP1 block – TDP1 (human) enzyme inhibition; Q9NUW8; recombinant TDP1, AlphaScreen DNA substrate cleavage; Potency, µM (top dose mostly 130 µM), without a hit: top-dose activity change, negative = inhibition, usual class: inhibitors; hit rate 0.28% among 350,000; AID 485290; also: potency is read from the fitted curve at half-maximal effect; nearly all actives have a fitted effect of over 40% in size
# Target sequence (Q9NUW8 whole entry, looked up): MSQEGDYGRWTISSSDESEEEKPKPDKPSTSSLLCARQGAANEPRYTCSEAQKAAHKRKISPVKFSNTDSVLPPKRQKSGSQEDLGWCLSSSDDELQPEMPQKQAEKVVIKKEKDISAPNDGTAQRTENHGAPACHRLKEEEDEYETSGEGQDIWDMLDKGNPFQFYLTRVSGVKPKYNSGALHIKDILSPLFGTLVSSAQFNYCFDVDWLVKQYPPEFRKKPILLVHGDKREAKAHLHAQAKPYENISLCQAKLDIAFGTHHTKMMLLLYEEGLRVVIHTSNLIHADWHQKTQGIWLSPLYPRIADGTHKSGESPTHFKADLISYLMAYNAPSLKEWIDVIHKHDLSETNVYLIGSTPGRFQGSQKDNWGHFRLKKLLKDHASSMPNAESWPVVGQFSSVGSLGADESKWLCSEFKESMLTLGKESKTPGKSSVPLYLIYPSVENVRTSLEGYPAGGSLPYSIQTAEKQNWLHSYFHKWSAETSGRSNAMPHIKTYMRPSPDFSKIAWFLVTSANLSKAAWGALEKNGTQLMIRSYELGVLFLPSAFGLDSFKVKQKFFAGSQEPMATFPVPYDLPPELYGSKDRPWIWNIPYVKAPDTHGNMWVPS
#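 Recombinant human Tdp1 (E. coli-expressed, 1 nM final) preincubated with compounds 15 min at room temperature, then 5'-biotin/3'-phosphotyrosine-FITC DNA substrate (15 nM final) added for 5 min. AlphaScreen beads (10 ug/ml final) added 10 min; cleavage lowers signal.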
# Starred values were filed as active, the others as inactive; ? = inconclusive; / = no result shown; [ ] = another dose, or the depositor's remark. Shown are actives, neighbours in structure and some others; about 19% of the full set was active somewhere. Unless noted, calls follow the shape of the dose curve; as a rule, active = well fitted curve in the direction sought with a large enough effect; inconclusive = small, poorly fitted or top-dose-only effect, or another doubt; inactive = no such curve, though single readings can be large; an effect the other way counts as inactive or inconclusive. % is scaled to controls: 0 for no effect and ±100 for the full control effect.
SMILES,TDP1 cell CPT,Giardia kill,TDP1 cell noCPT,ELG1 DNA repair,IL1B secr inh,TDP1 block
COc1ccc(-c2c(C#Cc3ccsc3)c3cc(-c4cccc5[nH]ccc45)ccc3n2C)cc1,?,-21.2,18.4µM*,13.1%,-15.0,2.1%
O=C1c2c(-c3ccc(Br)cc3)noc2CCN1Cc1cn(Cc2ccccc2)nn1,?,/,18.4µM*,/,-7.6,/
CC(C)(C)c1ccc(C2CC2C(=O)N/N=C\c2cc3ccccc3nc2Cl)cc1 (centres undefined),?,7.0,16.4µM*,-3.6%,7.8,5.3%
O=C(O)CCc1ccc(-c2ccc(Cl)cc2)n1CCC(=O)O,8.0%,-14.9,8.1%,3.7%,1.9,-2.9%
CCOC(=O)c1sc(NC(=O)C2C3C=CC(C3)C2C(=O)O)nc1C (centres undefined),-17.2%,2.9,-2.7%,7.1%,7.1,79.4µM*
NC(=O)Cn1c(=O)n(CCc2ccccc2)c(=O)c2c3c(sc21)CCCC3,-19.6%,-1.2,-19.4%,2.3%,-3.6,-1.9%
CCc1ccc(/C=C2\SC(=S)N(CCCC(=O)N3CCCC3)C2=O)cc1,?,/,?,/,-28.7,/
CCOc1ccc(-c2[nH]ncc2-c2ccccc2)c(O)c1,-30.7%,3.9,?,15.0%,-0.3,1.8%
COc1ccc(N(Cc2cc3cc(OC)ccc3[nH]c2=O)S(=O)(=O)c2ccc(NC(C)=O)cc2)cc1,16.4µM*,-3.7,8.2µM*,?,6.1,3.6%
CN(C)S(=O)(=O)N1CCC(Oc2ccc(C(=O)N3C[C@@H]4CCC[C@H]3C4)cc2)CC1,16.4µM*,6.5,?,/,12.5,/
O=C(CN1CCN(c2ccc(O)cc2)CC1)Nc1cc([N+](=O)[O-])ccc1Cl,20.6µM*,14.1,20.6µM*,-20.8%,-6.0,5.4%
COCCn1c(C)cc(C(=O)CSc2ccc3ccccc3n2)c1C,?,-21.8,?,?,-4.0,6.8%
Cc1cc(C)cc(-n2ccnc2SCC(=O)O)c1,-15.7%,14.5,-17.1%,?,0.9,0.0%
CCCCCCn1c(CN2CCC(C)CC2)nc2c1c(=O)n(C)c(=O)n2C,?,2.3,16.4µM*,13.6%,40.8,0.0%
COc1cc2c(C)nc3c(cnn3-c3ccccc3)c2cc1OC,-17.1%,19.2,-21.8%,5.2%,-15.2,0.0%
COc1ccc(-c2sc3ccc(OC)cc3c2-c2ccc(O)cc2)cc1,?,6.4,?,23.1µM*,-63.0*,1.7%
COc1ccc(CC2(CO)CCN(Cc3cccc(OC)c3OC)CC2)cc1,-28.8%,16.4,-5.9%,-3.8%,-4.4,6.0%
CN(C)S(=O)(=O)c1ccc(Cl)c(NC(=O)CN2CCc3ccccc3C2)c1,18.4µM*,-9.6,20.6µM*,?,-15.7,-0.6%
CCCCC(=O)N(C)C,/,/,/,/,/,7.0%
COCCCNC(=O)C1CCC(CNS(=O)(=O)c2ccc3c(c2)N(C(C)=O)CCO3)CC1 (centres undefined),-3.1%,26.4,3.6%,19.5%,15.0,-0.3%
CC[C@]12c3[nH]c4ccc(Cl)cc4c3CCN1C(=O)[C@@H](CC(=O)NCCC1=CCCCC1)C[C@@H]2C(=O)N1CCN(C(=O)c2ccco2)CC1,20.6µM*,11.8,?,16.4µM*,-22.7,2.9%[56.1 µM]
CC(CNC(=O)CCC(=O)N1CCOc2ccc(Cl)cc21)c1ccccc1 (centres undefined),?,22.8,?,6.9%,?,/
CCOC(=O)N1CCN(Cc2nc3cc(NC(=O)CC)ccc3n2C(C)C)CC1,0.92µM*,/,0.731µM*,/,/,2.6%
COC(=O)c1ccc(N2CCC(c3cc(-c4ccc(OC)cc4)n[nH]3)CC2)c([N+](=O)[O-])c1,20.6µM*,-11.1,18.4µM*,?,-7.9,9.6%
COc1cc(CN(C)CC2CCCN(CCc3ccc(F)cc3)C2)c(Cl)cc1O (centres undefined),-2.8%,-8.6,-28.8%,-7.5%,4.9,/
SMILES,TDP1 cell CPT,Giardia kill,TDP1 cell noCPT,ELG1 DNA repair,IL1B secr inh,TDP1 block
CCOC(=O)CN1C2=NCCN2c2ccccc21,4.7%,-9.8,-7.0%,10.4%,18.0,3.4%
COCCn1c(C)cc(C(=O)COc2nc3ccccc3nc2C)c1C,16.4µM*,-21.4,14.6µM*,23.1µM*,-18.4,2.0%
COc1ccc(/C=C2\SC(=O)N(CC(=O)NC3C=CS(=O)(=O)C3)C2=O)cc1 (centres undefined),?,-16.4,?,20.5%,-2.6,2.4%
COc1ccc(Cn2c(CCC(=O)Nc3cccc(OC)c3)nc3cccnc32)cc1,-16.7%,/,-3.1%,/,/,-2.3%
OCCC1CN(Cc2ccccc2-c2ccco2)CCN1Cc1ccccc1 (centres undefined),-6.7%,27.7,?,5.2%,-9.7,-5.4%
CC(=O)c1cccc(NC(=O)c2c(C)nn(-c3ccc(F)cc3)c2-n2cccc2)c1,/,/,/,/,/,2.8%
Cc1ccccc1C(=O)NCc1ccc2c(c1)CCN2C(=O)c1ccccc1,13µM*,/,10.3µM*,/,/,1.5%
CSc1ccc(CN2CCC(Oc3cccc(C(=O)N4CCCC4)c3)CC2)cc1,20.6µM*,0.6,18.4µM*,?,0.0,1.3%
CC[C@]12c3[nH]c4ccc(OC)cc4c3CCN1C(=O)C(CC(=O)NCC13CC4CC(CC(C4)C1)C3)C[C@@H]2C(=O)N1CCN(C(=O)c2ccco2)CC1 (some centres undefined),11.6µM*,-2.9,8.2µM*,-24.5%,-54.8*,9.0%[56.1 µM]
O=C(COC(=O)/C=C/c1cccc(Cl)c1)NC1CCCC1,3.7%,3.3,5.4%,7.1%,9.5,2.3%
O=C(c1cccc(OC2CCN(Cc3cc(F)cc(F)c3)CC2)c1)N1CCCC1,?,13.9,?,-3.8%,4.2,1.1%
COc1ccc(CN(C)CC2CCCN(CCc3ccc(Cl)cc3)C2)cc1OC (centres undefined),?,-3.9,?,-5.8%,-86.3*,/
COc1ccc(C(=O)OCC(=O)NC23CC4CC(CC(C4)C2)C3)c(O)c1,23.1µM*,/,?,/,13.1,/
C=C[C@@H]1c2cc(C)ccc2N(S(=O)(=O)c2ccc(C)cc2)[C@H](c2ccccc2)C1(C#N)S(=O)(=O)c1ccccc1 (some centres undefined),?,-15.9,?,?,2.5,1.4%
CCOc1ccccc1Nc1cc(-c2ccccc2)nc(C)n1,?,/,?,/,/,-13.0%
COCC(C)n1c(C)cc(C(=O)COC(=O)c2c(C)nn(-c3ccccc3)c2C)c1C (centres undefined),?,0.6,?,?,-56.2*,5.8%
Cc1ccc(CCNC(=O)CN(c2ccc(C)cc2)S(=O)(=O)c2c(C)noc2C)cc1,?,28.6,16.4µM*,0.4%,-5.4,1.6%
Cc1nnc(SCC(=O)N(C2CCCCC2)C2CCS(=O)(=O)C2)n1N (centres undefined),15.6%,-4.5,7.8%,20.3%,21.9,-5.3%
CCOc1ccc(-c2c(C)nn3c(C)c(C(=O)NCCc4ccc(Cl)cc4)cnc23)cc1OCC,14.6µM*,/,6.51µM*,/,/,-0.6%

# Bioassay records (PubChem)
